Assay results from the supplement of paper PMC12632987.

T1: USP38, Q8NB14
T1 chain: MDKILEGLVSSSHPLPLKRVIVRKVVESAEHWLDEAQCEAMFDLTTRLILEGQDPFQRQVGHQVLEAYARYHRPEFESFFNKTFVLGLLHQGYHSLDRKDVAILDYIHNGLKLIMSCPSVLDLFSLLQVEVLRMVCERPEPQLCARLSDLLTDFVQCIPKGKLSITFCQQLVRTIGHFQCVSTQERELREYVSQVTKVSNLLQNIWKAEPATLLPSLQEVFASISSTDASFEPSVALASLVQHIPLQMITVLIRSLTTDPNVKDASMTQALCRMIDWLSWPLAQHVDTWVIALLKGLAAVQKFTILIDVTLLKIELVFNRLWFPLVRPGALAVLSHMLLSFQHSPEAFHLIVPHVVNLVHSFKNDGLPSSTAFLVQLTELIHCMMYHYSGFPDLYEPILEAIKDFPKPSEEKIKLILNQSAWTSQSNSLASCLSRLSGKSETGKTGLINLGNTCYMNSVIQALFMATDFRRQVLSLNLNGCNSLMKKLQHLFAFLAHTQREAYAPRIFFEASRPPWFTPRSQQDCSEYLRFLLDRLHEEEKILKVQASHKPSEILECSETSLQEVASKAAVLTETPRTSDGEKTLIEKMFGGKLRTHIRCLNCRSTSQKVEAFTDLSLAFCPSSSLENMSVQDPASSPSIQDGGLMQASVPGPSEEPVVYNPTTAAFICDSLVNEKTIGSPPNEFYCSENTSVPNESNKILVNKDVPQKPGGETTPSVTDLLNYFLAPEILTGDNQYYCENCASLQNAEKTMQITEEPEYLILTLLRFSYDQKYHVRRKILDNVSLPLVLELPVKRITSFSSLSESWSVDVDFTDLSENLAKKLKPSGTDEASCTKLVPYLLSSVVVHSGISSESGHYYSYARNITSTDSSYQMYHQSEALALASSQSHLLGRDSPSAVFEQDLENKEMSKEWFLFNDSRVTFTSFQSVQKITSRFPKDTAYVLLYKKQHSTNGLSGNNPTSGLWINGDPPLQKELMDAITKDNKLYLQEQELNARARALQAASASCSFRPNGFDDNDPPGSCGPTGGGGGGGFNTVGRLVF

B1: usp_38_diff_out_18_14_351 (protein)
chain: EEELREQLLSNLKSLTKEVKENTERTKKIVEKLKDDPESASSLLDTRIQALEGVIKYAEEVLREAKEKGWEELAEAAKELIKEAKKAKEELKKLKEALKA
B2: usp_38_diff_out_18_14_344 (protein)
chain: SEELRKATKSNLESLKKDVKEVTERTKKIVAKLKDDPESALSLLETRIQALEGVIKYAEETLKEAEEEGDEELKKAAEELKKEAEEAKAEFEALLAALKA
B3: usp_38_diff_out_18_14_329 (protein)
chain: SEELREAILSNLKSLKKEVEKVTERTLKVLEKLKDDPESAKSLIDTRKQALDGVIKYAEEVEKEAEAAGDEETAKAAKELKKAAKEAKAKLEEAEKKLKE
B4: usp_38_diff_out_18_14_357 (protein)
chain: SEAELEAQREYLEAFLEAAEIVNEEAERIIEREREKRILSADRLALMLGGLRALAEEAEEKLREARELGFEELAERLEEALERLEENAERFEALLAERRA
B5: usp_38_diff_out_18_14_331 (protein)
chain: SEELRKAKLDNLKLLTKEVKEDTERTLRILERLRGDPEAARSLIDTRIQALEGVIKYAEEVKKEAEEAGDEELAKAAEELKKAAEEAKRRLEEARRRLEA
B6: usp_38_diff_out_18_14_356 (protein)
chain: SEEEREATRLFIEARLAAAELVNADADKIIAYEKKHKNRSADTIEMMRGGLAAMAAELEEDLKLAKELGDEELAARLAAAQAELKARAAEFDALLAEKKA
B7: usp_38_diff_out_18_14_346 (protein)
chain: DEELAKQLKEQFESLTKEVEENTKRLKEIVEKLKDDPESALSLLETRIQALEGVIKYAEEEKKRAKAAGFEELAAAAEKLIKAAKAAKEEAEKLKKELKA
B8: usp_38_diff_out_18_14_340 (protein)
chain: SDELAKATLANLKTLTEEVKKVTERTEKIIKKLADDPEAAKSLLDTRKQAYQGVITYAKEVAEEAKAAGYKELLAAAEELKKAAEEALKTLEKLEKELKA
B9: usp_38_diff_out_18_28_361 (protein)
chain: MEEERRELEEELRRLEEELERLITEATEAITRALTAHPDDEEVWKLVDELWDALGKAAAAINEARELLREGGPLEEVKAKLDEARKYLKEAKKLLEELKK
B10: usp_38_diff_out_18_159_358 (protein)
chain: DAELLHQLNLELLKAHLKSWAENAEKKAKKTKTEVAKKVAELAKKALELFEKDPNSKEALKEILELAKEALELIKSDPSFNDRDKTSAAGLVVLAQEVLA
B11: usp_38_diff_out_18_14_348 (protein)
chain: SEELYEQELSNLKSLTEEVKKNTERLKKIVEKLKDDPESALSLLETREQALKGVIKYAEEVAKEAKKEGREELLKAAEELIKAAKEALAEAKKLREELLA
B12: usp_38_diff_out_18_14_347 (protein)
chain: EEELAEQLKSNFESLTKEVEENTKRTKKIIEKLKDDKESAISLLETRIQALDGVITYAKEEKKEAEEKGFEELKAAAEKLIDAATKAKEELEKLLKELKK
B13: usp_38_diff_out_18_14_339 (protein)
chain: SSELAEAELSNLKSLTEEVKKVTERTEKIIEKLKDDPESAKSLLETRRQAYEGVIKYADEVLKRAEEEGYEELAKAAKELRDEAEKALERLEKLEKELEK
B14: usp_38_diff_out_18_14_350 (protein)
chain: SEELEKQKLSNLKSLKEEVKKNTERLKKIVEKLKDDPESALSLLDTRIQALEGVIKYAEEVLKEAEEKGWEELAKAAKELIKEAEKAKKEAKELKKKLLE
B15: usp_38_diff_out_18_14_354 (protein)
chain: SEELREQTLSNLETLTADVEANTARLRRVVAALKDDPASARALLETRAQAMEGVIEYAERLEREAEEEGDEELLEAARRLRATAEAALAEIQALLAELDA
B16: usp_38_diff_out_18_14_345 (protein)
chain: GEELEEQIKANLELLTKEVKENTERLVKILEKLKDDPESALSLIDTRLQALNGVKAYAEEELKRAKERGNEELKKAAEELIKAAEEAIKTLEELRKKLKA
B17: usp_38_diff_out_18_14_336 (protein)
chain: SEELRKAEIENLKTLLKEVKKDTERTIKIVEKLKDDKDSATSLLETRIQAYEGVIKYAEELKERAKKEGDKELIAAAEELIKAAKEAKEKLKELLKKLKA
B18: usp_38_diff_out_18_14_343 (protein)
chain: SEELAEAELANLKSLKEEVKRVTERTKKIIEKLKDDPEAALSLLDTRIQAYKGVIKYAEEVLKEAKKAGYEELAKAAEELKKAAEEALKELERLRKELEA
B19: usp_38_diff_out_18_14_332 (protein)
chain: SEELTEQIISNLEKLTKDVKENTARTLKIVEKLKDDPESALSLLDTRIQALKGVEKYAKEVLEEAKKEGNKKLEEAAEKLLKEAKAAIKTLEEKRAALKA
B20: usp_38_diff_out_18_14_330 (protein)
chain: SEELRKAKLSNLKSLKAEVEEVTARTLRVVERLRGDPESARALLDTRIQALDGVIKYAEEVAKEAKAAGDEELAKAAEELKEAARAARARLEAAAAALAA
B21: usp_38_diff_out_18_14_334 (protein)
chain: AAELRAATKANLKTLTAEVKENTERTLRIVDKLKDDPESALSLLDTRIQALKGVAKYAQEVKKEAEEAGDAELKAAAEALLKAAKAAIEELEKRRKELKE
B22: usp_38_diff_out_18_14_335 (protein)
chain: SEELTAATLANVKTLLEDVKKVTERTKKIVAKLKDDPESATSLLESRIQAYEGVIKYAEETLEEAKKAGDKELAAAAKELIKAAKEAKEEFEKLLAELKA
B23: usp_38_diff_out_18_14_341 (protein)
chain: SAELAAATLANLKSLTAEVKEVTARTEKIVEKLKDDPEAALSLLDTRKQAYEGVITYAEEVAKEAKAAGDAELEAAAKELKKAAEEALAKMEKLRAELKA
B24: usp_38_diff_out_18_14_353 (protein)
chain: SEELREQLLSNLKTLKEEVRENRERTKRIVARLRDDPESARSLLESRIQAFKGVIKFAEELEKEAKEEGDEELLAAAKELKKEAEEALKELEALLAELDA
B25: usp_38_diff_out_18_28_362 (protein)
chain: AAAERARLEARLRALGARLDALITDATAAVTAALTAHPDDAAVWALVDALWDALGKAAAAVNEARELLRAGGPAEEVERALEAAEAALAEAQALLAQLRA
B26: usp_38_diff_out_18_28_363 (protein)
chain: EEERRRRLEAELEALRARLDALITEATAAITEALTAHPDDEEVWRLVDELLDALGRAAAALEEARRLLREGGPLEEVERLLREAERELERAERLLEELKA
B27: usp_38_diff_out_18_14_337 (protein)
chain: SEELRQQLLENLKSLTEEVKKEKERTLKIIEKLKDDPESALSLLDTRIQALDGVIKYAKEVAKEAKEEGDKELLEAAEKLIKEAEKAKKELEKKRAELKA
B28: usp_38_diff_out_18_14_333 (protein)
chain: SSELEEQLISNFKSLTEEVKRDTERTLEIVEKLKDDPDAALALLDTRIQALEGVAKYAKEVKKEAEENGNEELKAAAEELLKAAEEAIKKLKEKRKELKA
B29: usp_38_diff_out_18_14_352 (protein)
chain: EEELREQLLSNLRSLTEEVRRNTERLKRIVEKLRDDPESALALLETRRQALEGVIRYAREVLREARERGWEELAEAAEELIRAAEEALEEAKRLEEELKK
B30: usp_38_diff_out_18_28_360 (protein)
chain: MEERREELEKRLKELKAELDKLITEATAAITEALEAHPDDEEVWALVDKLWDALGKAAAAINEARELLREGGDLEEVEKLLKEAEKHLKKAKELLAELKA
B31: usp_38_diff_out_18_14_349 (protein)
chain: SEELREQTLSNLKSLKKEVEEVTERTERIVEKLRGDPEAARALLDTRIQALEGVIKYAEEVLKEAEEEGWEEVAKAAKELIEAAKEAKKRAEELRKELEE
B32: usp_38_diff_out_18_159_359 (protein)
chain: DEELLAELDKEILRDYSTSLAEEAKEKAKKAKDPEVKKLWAEVAKTAKYAAENLDNPEALAQAAKELTALTEELKKKGALNDREELQLQGLITLLNRVAA

Target: T1, USP38, Q8NB14
Assay: median log2 fold change of GCK-ALFA target abundance (FLAG IP / Myc IP barcode read proportion) (log2 ratio); each designed protein is fused to an ALFA-tag nanobody in HEK293 cells to bring the named protein to FLAG-tagged glucokinase (GCK); Myc marks an untargeted standard; higher = target protein stabilised (more abundant)
Conditions: target protein: 3xFLAG-MCP-GCK-ALFA reporter; HEK293 landing pad (RPLP)
Method in brief: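 Binders fused to an ALFA nanobody were recombined as a library into HEK293 landing-pad cells, which were induced with 2 μg mL^−1 doxycycline and then transfected to express a FLAG-tagged target and a Myc-tagged standard. After 48 h, circular RNA barcodes recovered by anti-FLAG and anti-Myc immunoprecipitation of lysates were reverse transcribed, amplified and sequenced. Each binder's target abundance is the median log2 ratio of FLAG to Myc barcode read proportions, from barcodes present at ≥10^−7 in both replicates, binders carrying ≥3 barcodes per replicate, a 10^−6 pseudocount and pooled replicates.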

Binder	median log2 fold change
B1	-0.345
B2	0.232
B3	-0.556
B4	-0.477
B5	0.193
B6	-0.0299
B7	-0.0584
B8	-0.499
B9	0.017
B10	0.093
B11	-0.156
B12	0.152
B13	0.0814
B14	-0.185
B15	-0.0379
B16	-0.0272

Binder	median log2 fold change
B17	-0.177
B18	-0.329
B19	0.139
B20	0.0025
B21	0.0876
B22	-0.351
B23	0.0312
B24	-0.0535
B25	-0.0207
B26	-0.0876
B27	0.0476
B28	-0.013
B29	-0.239
B30	0.282
B31	-0.113
B32	0.289
